# Assay results: PubChem BioAssay (NCI)
# About 79,000 compounds went through this panel and 15% of them were active in at least one assay; those are over-represented in the sample as a whole. Unmarked numbers belong to inactive results. Activity calls are given as the source filed them. Cut-off read from the data, not from the text of the source: active = growth inhibition above about 70%; inactive = the rest.
# Key:
# [1] = NCI Yeast Anticancer Drug Screen. Data for the rad52 strain (AID 147);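 note: 0% = growth of vehicle-treated control cultures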; conditions: S. cerevisiae rad52 mutant growth inhibition, hits give high values
# Method in brief: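 The repair-mutant yeast strain was incubated with compounds, then growth was read and inhibition derived relative to vehicle.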
# [2] = NCI Yeast Anticancer Drug Screen. Data for the wt1 strain (AID 149);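 note: 0% = growth of vehicle-treated wt1 cultures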; conditions: S. cerevisiae wt1 strain (SPY 50644) growth inhibition, hits give high values
# Method in brief: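 Measured: growth of wt1 yeast under compound versus vehicle treatment, reported as inhibition.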
# [3] = NCI Yeast Anticancer Drug Screen. Data for the rad50EPP+ strain (AID 151);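 note: 0% = growth of vehicle-treated control cultures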; conditions: S. cerevisiae rad50 mutant strain, hits give high values
# Method in brief: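 Vehicle-normalised growth inhibition; rad50EPP+ yeast strain, altered in DNA damage repair, compound-treated.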
# [4] = NCI Yeast Anticancer Drug Screen. Data for the mgt1 strain (AID 153); conditions: S. cerevisiae mgt1 mutant growth inhibition, hits give high values
# Method in brief: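 Vehicle-normalized growth inhibition is determined in mgt1 yeast, a strain selected for a defined alteration in DNA repair or cell cycle control.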
# [5] = NCI Yeast Anticancer Drug Screen. Data for the rad50 strain (AID 155);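 note: 0% = growth of vehicle-only cultures of the same strain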; conditions: S. cerevisiae rad50 strain growth inhibition, hits give high values
# Method in brief: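 Growth of the mutant yeast was measured after compound exposure and referenced to vehicle-treated cultures.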
# [6] = NCI Yeast Anticancer Drug Screen. Data for the mec2-1 strain (AID 157); conditions: S. cerevisiae mec2-1 strain, hits give high values
# Method in brief: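 Mutant yeast (mec2-1) grown with compound; growth inhibition relative to vehicle control reported.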
# [7] = NCI Yeast Anticancer Drug Screen. Data for the rad14 strain (AID 159);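 note: 0% = growth of vehicle-treated control cultures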; conditions: S. cerevisiae rad14 strain growth inhibition, hits give high values
# Method in brief: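 Here, inhibition of yeast growth was measured after compound exposure, using a strain with a genetic defect in DNA damage repair and vehicle-treated cultures as the reference.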
# [8] = NCI Yeast Anticancer Drug Screen. Data for the sgs1 mgt1 strain (AID 161);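 note: 0% = growth of cultures given vehicle only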; conditions: S. cerevisiae sgs1 mgt1 strain, hits give high values
# Method in brief: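 Percent growth inhibition was derived by comparing compound-exposed mutant yeast with vehicle-exposed cultures. The strain carries alterations in DNA damage repair.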
# [9] = NCI Yeast Anticancer Drug Screen. Data for the CLN2oe strain (AID 163);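 note: 0% = growth of vehicle-only control cultures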; conditions: S. cerevisiae CLN2oe strain, hits give high values
# Method in brief: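 Compounds are applied to yeast harbouring a defined cell-cycle control change; reduced growth compared with vehicle-treated controls gives the value.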
# [10] = NCI Yeast Anticancer Drug Screen. Data for the cln2 rad14 strain (AID 165);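 note: 0% = growth equal to vehicle treated cultures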; conditions: S. cerevisiae cln2 rad14 strain, hits give high values
# Method in brief: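 Readout is yeast growth inhibition versus vehicle-treated controls, using a strain with cln2 and rad14 alterations exposed to compound.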
# [11] = NCI Yeast Anticancer Drug Screen. Data for the bub3 strain (AID 167); conditions: S. cerevisiae bub3 mutant strain, hits give high values
# Method in brief: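 Whole-cell yeast assay. The mutant strain was incubated with compounds, and growth inhibition was determined by comparison with vehicle-treated cells.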
# [12] = NCI Yeast Anticancer Drug Screen. Data for the wt2 strain (AID 169);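 note: 0% = growth of vehicle-treated yeast cultures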; conditions: S. cerevisiae wt2 strain growth inhibition, hits give high values
# Method in brief: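 Against vehicle-treated controls, the growth of yeast exposed to each compound was compared, and the inhibition was recorded.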
# [13] = NCI Yeast Anticancer Drug Screen. Data for the mlh1 strain (AID 171);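 note: 0% = growth of vehicle-treated control cultures of the same strain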; conditions: S. cerevisiae mlh1 strain growth inhibition, hits give high values
# Method in brief: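 Measured: yeast growth. Reference: vehicle-treated controls. Organism: strain with a defined alteration affecting DNA damage repair or cell cycle control, treated with compound.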
# [14] = NCI Yeast Anticancer Drug Screen. Data for the sgs1 strain (AID 173);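 note: 0% = growth of vehicle-only control cultures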; conditions: S. cerevisiae sgs1 mutant, hits give high values
# Method in brief: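 Each compound was added to cultures of the altered yeast strain. Growth was recorded, and inhibition was derived by comparison with vehicle controls.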
# [15] = NCI Yeast Anticancer Drug Screen. Data for the mlh1 rad18 strain (AID 175); conditions: S. cerevisiae mlh1 rad18 strain growth inhibition, hits give high values
# Method in brief: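 Genetically defined yeast (DNA repair-deficient) exposed to compounds; growth inhibition determined relative to vehicle.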
# [16] = NCI Yeast Anticancer Drug Screen. Data for the rad18 strain (AID 177); conditions: S. cerevisiae rad18 mutant growth inhibition, hits give high values
# Method in brief: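 Vehicle-treated cultures served as the baseline for scoring compound-induced growth inhibition in DNA-repair-mutant yeast.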
# [17] = at 5.0 µM (retest, dose inferred, filed as 0.5)
# [18] = at 50.0 µM (retest, dose inferred, filed as 5.0)
structure (smiles),measurement,setting,value
Cc1c(-c2ccccc2)[nH]c2ccccc12,growth inhibition,[1]; at 1.2 µM,-7%
same,growth inhibition,[1]; at 3.7 µM,-8%
same,growth inhibition,[1]; at 11.0 µM,-4%
same,growth inhibition,[1]; at 33.0 µM,94% (active)
same,growth inhibition,[1]; at 100.0 µM,99% (active)
same,growth inhibition,[2]; at 1.2 µM,-21%
same,growth inhibition,[2]; at 3.7 µM,-12%
same,growth inhibition,[2]; at 11.0 µM,-23%
same,growth inhibition,[2]; at 33.0 µM,92% (active)
same,growth inhibition,[2]; at 100.0 µM,98% (active)
same,growth inhibition,[3]; at 1.2 µM,-2%
same,growth inhibition,[3]; at 3.7 µM,20%
same,growth inhibition,[3]; at 11.0 µM,16%
same,growth inhibition,[3]; at 33.0 µM,52%
same,growth inhibition,[3]; at 100.0 µM,98% (active)
same,growth inhibition,[4]; at 1.2 µM,-19%
same,growth inhibition,[4]; at 3.7 µM,-12%
same,growth inhibition,[4]; at 11.0 µM,-11%
same,growth inhibition,[4]; at 33.0 µM,95% (active)
same,growth inhibition,[4]; at 100.0 µM,98% (active)
same,growth inhibition,[5]; at 1.2 µM,-4%
same,growth inhibition,[5]; at 3.7 µM,-8%
same,growth inhibition,[5]; [17],33%
same,growth inhibition,[5]; at 11.0 µM,-12%
same,growth inhibition,[5]; at 33.0 µM,95% (active)
same,growth inhibition,[5]; [18],81% (active)
same,growth inhibition,[5]; at 50.0 µM,91.3% (active)
same,growth inhibition,[5]; at 100.0 µM,98% (active)
same,growth inhibition,[6]; at 1.2 µM,-2%
same,growth inhibition,[6]; at 3.7 µM,8%
same,growth inhibition,[6]; [17],48%
same,growth inhibition,[6]; at 11.0 µM,-2%
same,growth inhibition,[6]; at 33.0 µM,94% (active)
same,growth inhibition,[6]; [18],85% (active)
same,growth inhibition,[6]; at 50.0 µM,92.5% (active)
same,growth inhibition,[6]; at 100.0 µM,98% (active)
same,growth inhibition,[7]; at 1.2 µM,-2%
same,growth inhibition,[7]; at 3.7 µM,0%
same,growth inhibition,[7]; at 11.0 µM,2%
same,growth inhibition,[7]; at 33.0 µM,95% (active)
same,growth inhibition,[7]; at 100.0 µM,98% (active)
same,growth inhibition,[8]; [17],-1%
same,growth inhibition,[8]; [18],99% (active)
same,growth inhibition,[8]; at 50.0 µM,93.5% (active)
same,growth inhibition,[9]; at 1.2 µM,5%
same,growth inhibition,[9]; at 3.7 µM,3%
same,growth inhibition,[9]; at 11.0 µM,1%
same,growth inhibition,[9]; at 33.0 µM,98% (active)
same,growth inhibition,[9]; at 100.0 µM,99% (active)
same,growth inhibition,[10]; [17],51%
same,growth inhibition,[10]; [18],99% (active)
same,growth inhibition,[10]; at 50.0 µM,92.3% (active)
same,growth inhibition,[11]; at 1.2 µM,-6%
same,growth inhibition,[11]; at 3.7 µM,-7%
same,growth inhibition,[11]; [17],22%
same,growth inhibition,[11]; at 11.0 µM,-15%
same,growth inhibition,[11]; at 33.0 µM,95% (active)
same,growth inhibition,[11]; [18],98% (active)
same,growth inhibition,[11]; at 50.0 µM,91.8% (active)
same,growth inhibition,[11]; at 100.0 µM,98% (active)
same,growth inhibition,[12]; at 1.2 µM,10%
same,growth inhibition,[12]; at 3.7 µM,5%
same,growth inhibition,[12]; at 11.0 µM,6%
same,growth inhibition,[12]; at 33.0 µM,68%
same,growth inhibition,[12]; at 100.0 µM,99% (active)
same,growth inhibition,[13]; at 1.2 µM,7%
same,growth inhibition,[13]; at 3.7 µM,8%
same,growth inhibition,[13]; at 11.0 µM,6%
same,growth inhibition,[13]; at 33.0 µM,96% (active)
same,growth inhibition,[13]; at 100.0 µM,98% (active)
same,growth inhibition,[14]; at 1.2 µM,14%
same,growth inhibition,[14]; at 3.7 µM,19%
same,growth inhibition,[14]; at 11.0 µM,14%
same,growth inhibition,[14]; at 33.0 µM,97% (active)
same,growth inhibition,[14]; at 100.0 µM,100% (active)
same,growth inhibition,[15]; [17],38%
same,growth inhibition,[15]; [18],96% (active)
same,growth inhibition,[15]; at 50.0 µM,91.2% (active)
same,growth inhibition,[16]; at 1.2 µM,3%
same,growth inhibition,[16]; at 3.7 µM,5%
same,growth inhibition,[16]; at 11.0 µM,-9%
same,growth inhibition,[16]; at 33.0 µM,97% (active)
same,growth inhibition,[16]; at 100.0 µM,99% (active)
COc1cc2c(cc1C[N+](C)(C)CSc1ccccc1)-c1ccccc1CC2,growth inhibition,[1]; at 1.2 µM,-12%
same,growth inhibition,[1]; at 3.7 µM,-8%
same,growth inhibition,[1]; at 11.0 µM,79% (active)
same,growth inhibition,[1]; at 33.0 µM,99% (active)
same,growth inhibition,[1]; at 100.0 µM,99% (active)
same,growth inhibition,[2]; at 1.2 µM,-17%
same,growth inhibition,[2]; at 3.7 µM,-14%
same,growth inhibition,[2]; at 11.0 µM,29%
same,growth inhibition,[2]; at 33.0 µM,98% (active)
same,growth inhibition,[2]; at 100.0 µM,98% (active)
same,growth inhibition,[3]; at 1.2 µM,3%
same,growth inhibition,[3]; at 3.7 µM,20%
same,growth inhibition,[3]; at 11.0 µM,19%
same,growth inhibition,[3]; at 33.0 µM,20%
same,growth inhibition,[3]; at 100.0 µM,43%
same,growth inhibition,[4]; at 1.2 µM,7%
same,growth inhibition,[4]; at 3.7 µM,15%
same,growth inhibition,[4]; at 11.0 µM,30%
same,growth inhibition,[4]; at 33.0 µM,98% (active)
same,growth inhibition,[4]; at 100.0 µM,99% (active)
same,growth inhibition,[5]; at 1.2 µM,-7%
same,growth inhibition,[5]; at 3.7 µM,8%
same,growth inhibition,[5]; [17],11%
same,growth inhibition,[5]; at 11.0 µM,76% (active)
same,growth inhibition,[5]; at 33.0 µM,98% (active)
same,growth inhibition,[5]; [18],98% (active)
same,growth inhibition,[5]; at 50.0 µM,99% (active)
same,growth inhibition,[5]; at 100.0 µM,99% (active)
same,growth inhibition,[6]; at 1.2 µM,-6%
same,growth inhibition,[6]; at 3.7 µM,6%
same,growth inhibition,[6]; [17],3%
same,growth inhibition,[6]; at 11.0 µM,80% (active)
same,growth inhibition,[6]; at 33.0 µM,98% (active)
same,growth inhibition,[6]; [18],99% (active)
same,growth inhibition,[6]; at 50.0 µM,99.3% (active)
same,growth inhibition,[6]; at 100.0 µM,96% (active)
same,growth inhibition,[7]; at 1.2 µM,-12%
same,growth inhibition,[7]; at 3.7 µM,-10%
same,growth inhibition,[7]; at 11.0 µM,64%
same,growth inhibition,[7]; at 33.0 µM,98% (active)
same,growth inhibition,[7]; at 100.0 µM,98% (active)
same,growth inhibition,[8]; [17],-1%
same,growth inhibition,[8]; [18],99% (active)
same,growth inhibition,[8]; at 50.0 µM,99.2% (active)
same,growth inhibition,[9]; at 1.2 µM,-17%
same,growth inhibition,[9]; at 3.7 µM,6%
same,growth inhibition,[9]; at 11.0 µM,70% (active)
same,growth inhibition,[9]; at 33.0 µM,98% (active)
same,growth inhibition,[9]; at 100.0 µM,99% (active)
same,growth inhibition,[10]; [17],-3%
same,growth inhibition,[10]; [18],99% (active)
same,growth inhibition,[10]; at 50.0 µM,99.3% (active)
same,growth inhibition,[11]; at 1.2 µM,17%
same,growth inhibition,[11]; at 3.7 µM,-4%
same,growth inhibition,[11]; [17],1%
same,growth inhibition,[11]; at 11.0 µM,78% (active)
same,growth inhibition,[11]; at 33.0 µM,98% (active)
same,growth inhibition,[11]; [18],98% (active)
same,growth inhibition,[11]; at 50.0 µM,99.5% (active)
same,growth inhibition,[11]; at 100.0 µM,99% (active)
same,growth inhibition,[12]; at 1.2 µM,13%
same,growth inhibition,[12]; at 3.7 µM,21%
same,growth inhibition,[12]; at 11.0 µM,96% (active)
same,growth inhibition,[12]; at 33.0 µM,98% (active)
same,growth inhibition,[12]; at 100.0 µM,99% (active)
same,growth inhibition,[13]; at 1.2 µM,6%
same,growth inhibition,[13]; at 3.7 µM,16%
same,growth inhibition,[13]; at 11.0 µM,35%
same,growth inhibition,[13]; at 33.0 µM,98% (active)
same,growth inhibition,[13]; at 100.0 µM,98% (active)
same,growth inhibition,[14]; at 1.2 µM,2%
same,growth inhibition,[14]; at 3.7 µM,8%
same,growth inhibition,[14]; at 11.0 µM,36%
same,growth inhibition,[14]; at 33.0 µM,97% (active)
same,growth inhibition,[14]; at 100.0 µM,99% (active)
same,growth inhibition,[15]; [17],-5%
same,growth inhibition,[15]; [18],99% (active)
same,growth inhibition,[15]; at 50.0 µM,99.3% (active)
same,growth inhibition,[16]; at 1.2 µM,9%
same,growth inhibition,[16]; at 3.7 µM,12%
same,growth inhibition,[16]; at 11.0 µM,77% (active)
same,growth inhibition,[16]; at 33.0 µM,99% (active)
same,growth inhibition,[16]; at 100.0 µM,99% (active)
